# Laboratory results from PubChem BioAssay (NCI).
# Where “and” joins values, the source holds several entries; their conditions need not be identical. Equal entries are not always repeated. The panel holds about 83,000 compounds, 20% with a hit somewhere; the sample as a whole holds those more often.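 Step 1: grow cells in 96-well plates. Step 2: add test compound at a single concentration. Step 3: incubate 48 h. Step 4: record percent growth.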 Calls of active or inactive are those of the source. The calls were made as follows: active = growth percent below 10; inactive = the rest.
# Test system: MDA-MB-468 breast
# Test: NCI-60 one-dose screen, 48 h (100 = growth as untreated, 0 = no growth, -100 = all killed)
# Settings: 10 µM unless noted
row,Structure (SMILES),growth
1,CN1CCN(Cc2ccc(NC(=O)c3cncc(C#Cc4cnc5ccc(OC6CCOCC6)nn45)c3)cc2C(F)(F)F)CC1,-62.5% (active)
2,O=NN(C(=O)NC1CCC(C(=O)O)CC1)C1CCC(C(=O)O)CC1 (stereo not given),96.1% (inactive)
3,Cc1[nH]c2ccc(F)cc2c1CCNC(=O)C1CCN(C(=O)c2ccccc2)C1 (stereo not given),86.8% [25 µM] (inactive)
4,CC/C(=C(/c1ccc(O)cc1)c1ccc(OCCN2CCCCCC2)cc1)c1ccc(Cl)cc1,38.6% (inactive)
5,Clc1c(Cl)[n+](Cc2ccc3ccccc3c2)cn1Cc1ccc2ccccc2c1,-22.6% (active)
6,CN1CCN(Cc2ccc(NC(=O)c3cncc(C#Cc4c(N)ncc5ccccc45)c3)cc2C(F)(F)F)CC1,-71.6% (active)
7,Cc1cccc(Oc2ccc(Nc3ncnc4ccc(NC(=O)CN5CCN(C)CC5)cc34)cc2Cl)c1,-62.9% (active)
8,CC(=O)Cc1cccnc1,97.1% (inactive)
9,CCOC(=O)c1cc(C(=O)c2cc(OC)c(OC)c(OC)c2)n2c1ccc1c3cccnc3ccc12,61.5% (inactive)
10,CNC(=O)c1cc(Oc2ccc(NC(=O)Nc3ccc(Cl)c(C(F)(F)F)c3)cc2)ccn1,-12.8% (active) and 20.5% (inactive)
11,COc1ccc(/C=C/c2ccc3ccccc3n2)c(OC)c1,18.3% (inactive)
12,Nc1cc2c([nH]c[n+]2CC#CCCl)c(SCC#CCCl)n1,-57.1% (active)
13,Oc1[nH]c2ccc(Cl)cc2c1/C=c1/ccc2c(c1)N=C(c1ccc(F)cc1)N=2,9.65% (active)
14,CCOC(=O)C1=C(C)N=C2Sc3ccccc3N2C1c1ccccc1 (stereo not given),74.8% (inactive)
15,Cc1ccc(NC(=O)c2cc(-c3nc4ccccc4s3)c(=O)n(NS(=O)(=O)c3ccc(Cl)cc3)c2N)cc1,109% (inactive)
16,CC(=O)Oc1ccc(/C=N/NC(N)=S)nc1,-13.9% (active)
17,CN(C)C1=NCCN1,108% (inactive)
18,O=C(/C=C/c1cn(-c2ccccc2)nc1-c1ccc(Cl)cc1)c1ccc(F)cc1,100% (inactive)
19,COc1ccc2c(c1)[n+]([O-])c(C(=O)/C=C/C=C(\Cl)c1cc(OC)c(OC)c(OC)c1)c(C)[n+]2[O-],62.2% (inactive)
20,Cc1c(C(=O)NCCC(=O)NO)sc2ncnc(Nc3ccc(F)c(Cl)c3)c12,103% (inactive)

row,Structure (SMILES),growth
1,CCCn1cnc2c(c1=N)C(c1ccc(F)cc1)c1sc3c(CC)cccc3c1O2 (stereo not given),-47.9% (active)
2,CCN(CC)CCOC(=O)c1ccc(NC(=O)Nc2cccc(Cl)c2)cc1,103% (inactive)
3,C(=C\c1ccncc1)/c1ccncc1,92.6% (inactive)
4,COc1cc(/C=C2\CCCC3C2=Nc2ccccc2NC3c2cc(OC)c(OC)c(OC)c2)cc(OC)c1OC (stereo not given),-6.85% (active)
5,CN(C)c1ccc(/C=C2\Cc3c(F)ccc(Br)c3C2=O)cc1,-29.4% (active)
6,CCCCCc1cc[n+](CC(=O)c2ccc(Cl)cc2)cc1,65.9% (inactive)
7,CCOC(=O)Nc1ccc(-c2nc(-c3cccc(OCCN4CCOCC4)c3)c(-c3ccnc(Br)c3)[nH]2)cc1,33.9% (inactive)
8,Cc1nc2nc(N)nc(N)c2nc1C,97.6% (inactive)
9,Nc1ccc(N=Nc2ccc(S(=O)(=O)O)cc2)c2ccccc12,97.2% (inactive)
10,COc1ccc(Cn2cc3c(c2-c2ccccc2)CC(C)(C)c2cnoc2-3)cc1,3.53% (active)
11,O=C(Cc1ccc(/C=C/C(=O)c2ncc[nH]2)cc1)Nc1ccc(S(F)(F)(F)(F)F)cc1,52.7% (inactive)
12,CNc1ccccc1C(N)=O,105% (inactive)
13,Cc1cc2c(c(C)n1)CN(C(=O)Nc1nc(-c3cncs3)ccc1N)C2,110% (inactive)
14,Cc1ccc2nc(-[n+]3cc4ccccc4cc3C)ccc2c1,-14.5% (active)
15,CCOC(=O)c1cnc2sc(-c3ccc(OC)cc3)nc2c1Cl,90.4% (inactive)
16,Cc1cc(C)c2c(-c3nnc(N)s3)cc(=O)oc2c1,104% (inactive)
17,CCCCCCNC(=O)Oc1ccc(/C(=C(/C)Cc2ccc(OC)cc2)c2ccc(OCCCN(C)C)cc2)cc1,-17.3% (active)
18,CCOC(=O)C(COS(C)(=O)=O)(COS(C)(=O)=O)C(=O)OCC,122% (inactive)
19,CCCCCCCC/C=C\CCCCCCCC(=O)Oc1cccc2cccnc12,121% (inactive)
20,O=C(N=Nc1c(Cl)c(O)c2ccccc2c1O)C(=O)Nc1cccc(C(F)(F)F)c1,80.8% (inactive)
